According to PubChem BioAssay AID2283127 (EPA ToxCast):
Records with an inconclusive call do not appear. The source made the active and inactive calls. The calls were made as follows: active = hit-call score of the fitted dose curve at least 0.9, where 1 is the maximum; inconclusive = response in the unintended direction; inactive = score below 0.9.

Molecular target: human AKT serine/threonine Kinase 3 (AKT3), AKT3 (gene 10000) (UniProt Q9Y243)
Assay: NVS_ENZ_hAKT3: NovaScreen (NVS) Enzymatic Assay for human AKT serine/threonine Kinase 3 (AKT3)
Method: NVS_ENZ_hAKT3 is a biochemical, single-readout assay that uses extracted gene-proteins in a cell-free assay. Measurements were taken 1 hour after chemical dosing in a 384-well plate.NVS_ENZ_hAKT3 is one of one assay component(s) measured or calculated from the NVS_ENZ_hAKT3 assay. It is designed to make measurements of enzyme activity, a form of enzyme reporter, as detected with fluorescence intensity signals by Fluorescence and electrophoretic mobility shift technology.Data from the assay component NVS_ENZ_hAKT3 was analyzed into 1 assay endpoint. This assay endpoint, NVS_ENZ_hAKT3, was analyzed in the positive analysis fitting direction relative to DMSO as the negative control and baseline of activity. Using a type of enzyme reporter, loss-of-signal activity can be used to understand changes in the enzymatic activity as they relate to the gene AKT3. Furthermore, this assay endpoint can be referred to as a primary readout, because this assay has produced multiple assay endpoints where this one serves a enzymatic activity function. To generalize the intended target to other relatable targets, this assay endpoint is annotated to the kinase intended target family, where the subfamily is serine/threonine kinase. […]

Sequence of human AKT serine/threonine Kinase 3 (AKT3), AKT3 (gene 10000) (Q9Y243 whole entry, looked up): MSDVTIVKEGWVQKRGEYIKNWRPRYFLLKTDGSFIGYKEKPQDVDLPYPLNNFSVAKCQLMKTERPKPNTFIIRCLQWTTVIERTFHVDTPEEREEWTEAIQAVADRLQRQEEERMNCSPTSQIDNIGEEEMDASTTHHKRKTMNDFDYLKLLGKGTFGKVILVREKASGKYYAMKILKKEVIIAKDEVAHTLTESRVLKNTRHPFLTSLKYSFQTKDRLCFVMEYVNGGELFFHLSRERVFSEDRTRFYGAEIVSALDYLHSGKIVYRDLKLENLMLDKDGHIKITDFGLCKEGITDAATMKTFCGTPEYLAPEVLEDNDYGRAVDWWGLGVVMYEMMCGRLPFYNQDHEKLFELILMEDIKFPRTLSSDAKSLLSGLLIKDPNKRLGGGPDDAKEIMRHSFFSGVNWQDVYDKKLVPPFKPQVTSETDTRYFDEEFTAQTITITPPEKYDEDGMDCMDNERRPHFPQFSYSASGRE

Row | SMILES | outcome | AC50
1 | CN(C)C(=S)SSC(=S)N(C)C | inactive | –
2 | S=C([S-])NCCNC(=S)[S-].[Mn+2] | – | 25 µM (active)
